# Results from PubChem BioAssay (NCI).
# This is part of a sample that, as a whole, favours compounds with a hit. Of some 83,000 tested, about 20% had one in any assay.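 Percent growth is the endpoint: 0 to 100 indicates growth inhibition (40 means 60% inhibition), 0 means no net growth, and negative values indicate cell death.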 Values without a mark were called inactive. The source made the active and inactive calls. The calls were made as follows: active = growth percent below 10; inactive = the rest.
# What was measured:
# Experiment in all cases: NCI-60 one-dose screen, 48 h (100 = growth as untreated, 0 = no growth, -100 = all killed)
# Settings in all cases: 10 µM
# SR leukemia = tested on: SR leukemia
# RPMI-8226 leukemia = tested on: RPMI-8226 leukemia
# OVCAR-8 ovarian = tested on: OVCAR-8 ovarian
# OVCAR-5 ovarian = tested on: OVCAR-5 ovarian
# OVCAR-4 ovarian = tested on: OVCAR-4 ovarian
# SK-OV-3 ovarian = tested on: SK-OV-3 ovarian
# IGROV1 ovarian = tested on: IGROV1 ovarian
# OVCAR-3 ovarian = tested on: OVCAR-3 ovarian
# HS 578T breast = tested on: HS 578T breast
# NCI/ADR-RES ovarian = tested on: NCI/ADR-RES ovarian
SMILES,growth (SR leukemia),growth (RPMI-8226 leukemia),growth (OVCAR-8 ovarian),growth (OVCAR-5 ovarian),growth (OVCAR-4 ovarian),growth (SK-OV-3 ovarian),growth (IGROV1 ovarian),growth (OVCAR-3 ovarian),growth (HS 578T breast),growth (NCI/ADR-RES ovarian)
CC(=O)Nc1ccc(-c2cn(-c3cccc(C(=O)Nc4ccc(Cl)c(C(F)(F)F)c4)c3)nn2)cn1,16.1%,16.2%,-32.7% (active),-17.8% (active),-74.9% (active),-3.46% (active),-54% (active),-75.9% (active),-12% (active),41.6%
COc1cc(/C=C/C(=O)c2ccc(NC(=O)CSc3nnc(-c4c[nH]c5ccccc45)n3-c3ccccc3)cc2)cc(OC)c1OC,35.3%,6.57% (active),50.1%,108%,93%,121%,48.8%,66%,93.2%,96.1%
CN1C(=O)N(C)C2SC(N/N=C/c3ccc(F)cc3)=NC21 (centres undefined),11.7%,77%,66.8%,77.9%,77.2%,61.8%,46%,-41.9% (active),33.5%,13%
COc1ccc(C2N(c3ccc(Br)cc3)N=C(C(C)=O)N2[C@H]2[C@H](OC(C)=O)O[C@H](COC(C)=O)[C@@H](OC(C)=O)[C@@H]2OC(C)=O)cc1 (some centres undefined),75.9%,41.1%,78%,85.6%,71.6%,61.4%,77.8%,73.2%,63.3%,62.1%
Cn1cc(/C=N/Nc2cccc(Cl)n2)c2ccccc21,27.6%,47.6%,80.3%,92.5%,60.3%,92.6%,46.1%,63.3%,69.4%,36.1%
COc1ccc(CN2[C@@H](C(=O)NCc3ccc(C(=O)NO)cc3)Cc3c([nH]c4ccccc34)[C@@H]2C)cc1,14.5%,20.1%,27.9%,4.29% (active),40.1%,-8.39% (active),12.4%,11.1%,-5.59% (active),68.8%
Nc1nnc(-c2c[nH]c3ccc(F)cc23)c(-c2c[nH]c3ncccc23)n1,20.6%,60.3%,46.7%,78.8%,81.4%,92%,33.5%,59.3%,29.1%,101%
COc1nccnc1NS(=O)(=O)c1ccc(NC2=C(Cl)C(=O)c3nc(C)ccc3C2=O)cc1,115%,94.5%,99.5%,112%,86.5%,–,113%,83.2%,92.8%,92.4%
O=C(CSc1nnc(-c2c[nH]c3ccccc23)n1-c1ccccc1)Nc1ccc(C(=O)/C=C/c2ccc(Cl)cc2)cc1,70.8%,4.94% (active),85.5%,98.2%,74.8%,–,74.7%,69.6%,73.2%,92.9%
Cc1ccc(F)cc1N/C=c1\s/c(=C(\C#N)C(=O)Nc2ccccc2)n(-c2ccccc2)c1=O,75.4%,84.9%,53.9%,72.5%,-26.9% (active),–,61.5%,99%,37%,42.6%
CCOC(=O)C1=C(N)N(c2ccc(C)cc2)C2=C(C(=O)CC(C)(C)C2)C1c1ccccc1OC (centres undefined),92.1%,96.2%,110%,104%,108%,103%,98.6%,118%,102%,99.7%
CN(C)c1ccc(/C=C/c2nc3ccccc3c(=O)n2CC(=O)Nc2ccccc2)cc1,75.5%,64.3%,25.9%,89.1%,35.5%,–,76.2%,26.4%,44.7%,30.4%
COc1ccc2ncc(C#Cc3cncc(C(=O)Nc4ccc(CN5CCN(C)CC5)c(C(F)(F)F)c4)c3)n2n1,-26.3% (active),-26.3% (active),-49.2% (active),-94.5% (active),-75.2% (active),49.8%,-76.1% (active),-93.2% (active),-2.29% (active),-81.4% (active)
Nc1nc(-c2ccccc2)cs1,30%,34.6%,37.7%,83.5%,59.4%,–,63.7%,44.6%,55.8%,28.5%
OCCCNc1oc(-c2ccccc2)nc1[P+](c1ccccc1)(c1ccccc1)c1ccccc1,1.71% (active),4.55% (active),8.02% (active),26.2%,16.6%,-4.9% (active),-19.4% (active),-8.66% (active),-13.3% (active),95%
O=C(Cc1ccc2c(c1)CN(C1CCC(=O)NC1=O)C2=O)NCCc1ccccc1 (centres undefined),53.5%,45.6%,4.26% (active),37.6%,10.6%,28%,2.99% (active),20.1%,-5.24% (active),28.4%
COc1cc2oc(-c3cccc(C(=O)Nc4ccc(Cl)cc4)c3)cc(=O)c2c(OCCNC(=O)CNC(=O)OC(C)(C)C)c1OC,37.5%,29.4%,48%,67.8%,65.8%,92.7%,50.9%,98.3%,62.8%,50.6%
CN(C)CCNC(=O)OCCCCOc1cc(O)c2c(=O)cc(-c3ccccc3)oc2c1,-28.9% (active),-9.41% (active),3.84% (active),-4.32% (active),-16.2% (active),99.1%,-9.88% (active),-77.1% (active),40.7%,27.9%
Cc1ccc(C(=O)CSc2nnc(-c3c[nH]c4ccccc34)n2-c2ccccc2)cc1,53%,58.9%,11.3%,13%,-15.6% (active),–,24.2%,65.2%,-0.727% (active),-27.7% (active)
Clc1cccc(N/N=C/c2c[nH]c3ccccc23)n1,13.7%,4.05% (active),41%,52.2%,41.3%,63.7%,-4.86% (active),-12.6% (active),28.5%,-4.45% (active)
O=c1c2ccccc2nc(COc2ccccc2)n1/N=C/c1ccc(N2CCOCC2)cc1,95.1%,88.8%,33.1%,93.3%,40.4%,64.5%,56.9%,85.2%,41.2%,58.1%
O=C(CSc1nnc(-c2ccc3nc(-c4ccc(Cl)cc4)[nH]c3c2)o1)Nc1ccc(Br)cc1,3.26% (active),0.539% (active),-43.5% (active),39.5%,16.4%,60.2%,23.2%,-15.9% (active),-16.5% (active),10.9%
